According to the OligoGym collection:
Note: reference of the scale not given here.

These sequences were tested against YWHAG (assay: pooled miR-30 sensor sort-seq; sequence = guide strand). Details: shRNA.
TTAATACTGTCAACTAATCAGA showed a sensor-assay potency score (higher = more potent) of -0.755. In the case of TTCAGGTAGAACACTTTGCTCT, the sensor-assay potency score (higher = more potent) is reported as -0.452. With TTACACTGTTCCATGTCTGTAG the sensor-assay potency score (higher = more potent) was 0.201. For TAAACCATAAGGATGAATGAGA, the sensor-assay potency score (higher = more potent) was -0.514. For AATACCAGCACAGCTAGCCTGA, the sensor-assay potency score (higher = more potent) was -0.754. With TCCTTCTCTATCTTCTCCCGGT the sensor-assay potency score (higher = more potent) was -0.85. TTTAAGTTTTCTTTTCATCTGA showed a sensor-assay potency score (higher = more potent) of 0.297. Work on TTAAGTTTTCTTTTCATCTGAA yielded a sensor-assay potency score (higher = more potent) of 0.563. Sequence TTCTAAGTCTGTCAGTCTGGGA has a sensor-assay potency score (higher = more potent) of -0.946.

What follows are sequences tested against YY1AP1 in the same assay as above. Details: shRNA.
Work on TTTTTCTAGGCCTTGATCTGAG yielded a sensor-assay potency score (higher = more potent) of -0.00665. For TTTGCTTCCTTTTCGTGTCGGA, the sensor-assay potency score (higher = more potent) was 0.308. TAGAAGGTACTTGTTGTCCTCA showed a sensor-assay potency score (higher = more potent) of 0.0643. TTCCATCTTGACAACTTCCTCT was tested, and the sensor-assay potency score (higher = more potent) was 0.35. TGTCAAGAGCTGAACATGCTGC showed a sensor-assay potency score (higher = more potent) of -0.313. TTCAAACAGATCTTCCATCAGC was tested, and the sensor-assay potency score (higher = more potent) was -0.176. With ATGAACTTCCTTACACTGGGGT the sensor-assay potency score (higher = more potent) was 0.289. For TTAAGACATATCCTGGTGCTAC, the sensor-assay potency score (higher = more potent) was -0.46. TTTAACCTTCTCTACCTCCTTC gave a sensor-assay potency score (higher = more potent) of 0.0131. In the case of TTCCTCTGTAGCATCTTCAGGT, the sensor-assay potency score (higher = more potent) is reported as 0.0483. In the case of TAAAGTTAGCTTGAGGCTCAGC, the sensor-assay potency score (higher = more potent) is reported as -0.69. Work on TGTTCTCTGACAATCCTTCTTG yielded a sensor-assay potency score (higher = more potent) of -0.0122.

What follows are sequences tested against YY2 in the same assay as above. Details: shRNA.
TTGACTGAGCGAACTTCCTGTT gave a sensor-assay potency score (higher = more potent) of -0.213. For TAGCTGGTTGTCTGAGTCGCAA, the sensor-assay potency score (higher = more potent) was -1.47. TCAAGTACTCGGAATAATCAGG was tested, and the sensor-assay potency score (higher = more potent) was -0.787. Sequence TCGTCTTCAATGCTATCCGGGA has a sensor-assay potency score (higher = more potent) of -0.643. TTTGACCTGCATTTGCTTCTGC was tested, and the sensor-assay potency score (higher = more potent) was 0.61. Work on TTGAGCTCTCAAGAAAAGCTTT yielded a sensor-assay potency score (higher = more potent) of -0.69. Sequence TTTAGTAAATTCTGCCAGCTGT has a sensor-assay potency score (higher = more potent) of -0.34. For TACTGGACGCTTTCCGTCGGAA, the sensor-assay potency score (higher = more potent) was -1.27. TTGTGTCTGCAACATAAGCATT gave a sensor-assay potency score (higher = more potent) of -1.56. For TTCTGCTCCCACTTCCTCGTGC, the sensor-assay potency score (higher = more potent) was 0.239. For TAGGGGACCACATAGTCACGGA, the sensor-assay potency score (higher = more potent) was -0.62. In the case of TGTCTGAGTCGCAATAGCCCAC, the sensor-assay potency score (higher = more potent) is reported as -0.97.

What follows are sequences tested against ZBTB24 in the same assay as above. Details: shRNA.
For TTAAGAACTGAGCAGTAGCCAG, the sensor-assay potency score (higher = more potent) was -1.12. Work on TTGGTGGTCAGAGCCTTGCTGC yielded a sensor-assay potency score (higher = more potent) of -1.29. For TTGGAAGTCTGTGTAAGCCTTT, the sensor-assay potency score (higher = more potent) was -0.108. In the case of TTAAATTCTGCAGTTGCTCTGG, the sensor-assay potency score (higher = more potent) is reported as 0.17. TTGAGAAGTATTCACTACTGGC showed a sensor-assay potency score (higher = more potent) of 0.328. For TTAACCACAAAGTTTTGTCTAT, the sensor-assay potency score (higher = more potent) was -0.0895. In the case of TGTAGCTGAAGAATATTCCTGA, the sensor-assay potency score (higher = more potent) is reported as 0.823.
